Source: PubChem (The Scripps Research Institute Molecular Screening Center)
Most compounds without a hit are left out; they make up all but 4.1% or so of the library.
DAX1 inh-1: DAX1 (NR0B1) inhibitors on StAR promoter, primary screen, cell-based, luminescence, SF-1 (NR5A1), full-length DAX-1. HEK293T StAR-luciferase reporter, SF-1/DAX-1 repression relief. inhibition, % at 6.8 µM. 370,000 tested, 1.1% active. AID 652010, 2013;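 active means inhibition above the mean over all tested compounds plus 3 SD, cut at about 3.6% in these data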;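 further: 0% = DAX-1 cells with DMSO and 100% = cells lacking DAX-1 with DMSO; higher inhibition means more luminescence from relief of DAX-1 repression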
hgDAF-12 ag: H. glycines DAF-12 receptor agonists, primary screen, cell-based, luminescence, HEK293, GAL4 fusion, UAS-luciferase; 370,000 tested, 1.8% active; Nuclear hormone receptor DAF-12 (Heterodera glycines), GAL4 fusion; HEK293 GAL4-hgDAF12 UAS-luciferase reporter, agonist luminescence; normalized to butyrate control; activation, % at 6.8 µM;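 active means activation above a cutoff set at the mean of all screened compounds plus 3 SD, cut at about 10% in these data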;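 further: 0% = DMSO wells and 100% = sodium butyrate wells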
DAX1 inh-2: DAX1 (NR0B1) inhibitors, primary screen, cell-based, HEK293, Gal4-DAX1, luciferase luminescence; Nuclear receptor subfamily 0 group B member 1 (Homo sapiens), P51843; HEK293 Gal4-DAX1 luciferase reporter; inhibition, % at 6.75 µM; 340,000 tested, 0.99% active; AID 504766, 2011;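 active means inhibition above the mean over all tested compounds plus 3 SD, cut at about 4.2% in these data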;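 further: 0% = DAX1-transfected cells with DMSO and 100% = empty-vector control cells with DMSO; inhibition shows as a rise in luminescence from relieved DAX1 repression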
Target sequence (P51843 207-470 limits assumed): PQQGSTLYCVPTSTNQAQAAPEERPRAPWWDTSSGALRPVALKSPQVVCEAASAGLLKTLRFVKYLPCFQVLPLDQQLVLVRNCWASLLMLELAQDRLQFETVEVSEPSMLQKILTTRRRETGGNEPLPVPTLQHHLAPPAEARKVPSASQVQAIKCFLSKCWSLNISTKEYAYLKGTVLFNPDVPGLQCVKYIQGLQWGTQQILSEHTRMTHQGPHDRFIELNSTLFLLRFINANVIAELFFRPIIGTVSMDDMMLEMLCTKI
ssDAF-12 act: S. stercoralis DAF-12 nuclear receptor activators, primary screen, cell-based, luminescence, HEK293, GRIP1 co-expression, lit1-tk-luc | activation, % at 6.8 µM | HEK293 ssDAF-12/GRIP1 lit1-tk-luc reporter; % of 3 µM dafachronic acid response | 370,000 tested, 1% active;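 active means activation above the mean over all tested compounds plus 3 SD, cut at about 0.9% in these data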;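 further: 0% = DMSO-only wells and 100% = 3 µM delta7-dafachronic acid wells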
hcDAF-12 act: H. contortus DAF-12 nuclear receptor activators, primary screen, cell-based, luminescence, HEK293, lit1-tk-luc reporter; HEK293 hcDAF-12 lit1-tk-luc reporter; 0% DMSO, 100% Δ7-dafachronic acid; activation, % at 6.8 µM; 370,000 tested, 1.4% active; AID 652067, 2013;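 active means activation above the mean of all tested compounds plus 3 SD, cut at about 5.5% in these data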;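 further: 100% = response to 3 µM Δ7-dafachronic acid high control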
Active calls of the source: *; / = no result shown.

SMILES	DAX1 inh-1	hgDAF-12 ag	DAX1 inh-2	ssDAF-12 act	hcDAF-12 act
Cc1cccc(Nc2nc(-c3ccncc3)cs2)c1	1.1	10.6*	0.1	0.1	2.6
O=C1CN(c2ccccc2)C(=S)N1C(=O)c1ccc(Br)cc1	1.9	13.7*	7.7*	0.7	3.8
Cc1nn(-c2ccccc2)c(Cl)c1/C=N/NC(=O)OC(C)(C)C	0.1	0.3	-0.2	-0.3	-3.0
COC(=O)Cc1c([C@H](C)[C@@H](OC)c2ccccc2Br)nnn1Cc1ccccc1	-0.1	1.4	/	-1.0	1.3
CCCC1CCC2(CCC(=O)N2CCOC)CC1 (stereo not given)	1.7	-0.6	/	-0.7	-1.2
COc1ccc(C(=O)N[C@H]2CC[C@@]34CCCN3C(=O)CCC[C@H]4[C@H]2C)cc1	/	-2.8	/	-1.8	-2.3
COc1ccc2c(c1OC)C(=O)OC2Nc1nc(-c2ccc([N+](=O)[O-])cc2)cs1 (stereo not given)	-0.3	4.7	1.5	1.6*	3.4
c1cnc2c(C3NCCc4c3[nH]c3ccccc43)cccc2c1 (stereo not given)	/	/	5.0*	/	/
Cc1ccc(S(=O)(=O)N2C(N)=C(C(=O)NCc3ccc(Br)cc3)C(c3ccc(Cl)cc3)C2C(=O)c2ccccc2)cc1 (stereo not given)	/	1.5	/	-1.9	1.2
O=C(c1ccccc1)N(CCCn1ccnc1)C(c1ccccc1)c1nc2ccccc2[nH]1 (stereo not given)	3.6*	3.9	/	-0.9	4.3
O=C(NCCc1ccccc1)OCc1cn(-c2ccc(F)c(F)c2)nn1	0.3	1.9	/	-1.0	0.6
Clc1ccc(-n2c(SCc3cccc4ccccc34)nnc2-c2ccccn2)cc1	-2.1	1.6	/	-1.8	-4.2
Cc1ccc(NC(=O)[C@H](C)NC(=O)C2CCN(C(=O)[C@@H](N)CC(C)C)CC2)cc1	-0.1	2.0	-1.5	0.5	6.0*
CCCCCCn1cc(CN2CC(N(C)CC)CS2(=O)=O)nn1 (stereo not given)	3.7*	3.4	/	-1.9	1.2
CC(C)CC(C)NC(=O)c1ccc(C(F)(F)F)cc1 (stereo not given)	-0.3	-0.3	4.7*	-0.7	-3.1
CCCCCCN1CCS(=O)(=O)N(Cc2ccc(F)cc2)C(C(=O)OC)C1 (stereo not given)	-1.3	1.2	/	-1.4	-1.2
C[C@H]1[C@@H](N(C)Cc2ccccc2)CC[C@@]23CCCN2C(=O)CCC[C@@H]13	/	4.0	/	-1.5	0.6
CC(=O)C1=C(C)NC(SCC(=O)c2ccc(F)cc2)=C(C#N)C1CC(C)C (stereo not given)	1.4	11.5*	-1.0	-1.2	-1.0
O=C(c1cccnc1Cl)N1CCC(Oc2cccnc2)CC1	0.9	1.7	/	-1.2	-1.3
O=C(NC(=S)N1CCc2ccccc21)C1CCC1	0.0	-3.5	0.0	-0.6	5.7*
COc1cc(NC(=O)c2cc(C3CC3)on2)c(OC)cc1Cl	-0.6	3.6	0.3	0.4	6.4*
O=C(CCc1ccccc1)Nc1cc2c(cc1Cl)OCCO2	3.9*	10.3	1.3	1.2*	2.5
C#CCOCCOCCOCCNc1nc(N2CCOCC2)nc(N2CCN(C(=O)[C@H](CCC(=O)O)n3cc(C(N)CO)nn3)CC2)n1 (stereo not given in full)	/	5.9	/	-1.5	0.3
Cc1ccccc1/C=C/c1nc2ccccc2c(=O)[nH]1	2.9	11.1*	1.2	-0.2	4.3
COc1ccc(NC(=O)Nc2ccccn2)cc1OC	0.8	-0.3	0.2	1.5*	1.0
SMILES	DAX1 inh-1	hgDAF-12 ag	DAX1 inh-2	ssDAF-12 act	hcDAF-12 act
CNC(=O)CSc1nc2sccc2c(=O)n1-c1ccccc1	-0.4	-0.8	4.6*	-0.5	0.3
Cc1[nH]n(-c2ccccc2)c(=O)c1C(c1ccc(C(=O)O)cc1)c1c(C)[nH]n(-c2ccccc2)c1=O	0.3	-4.7	0.1	2.1*	1.6
CCOP(=O)(OCC)C(NC(=O)Nc1ccc(Cl)cc1)C(=O)N(CC)CC (stereo not given)	0.2	2.6	1.4	1.5*	0.1
COC(=O)/C(=C\Nc1ccccc1N)c1ncc(C(F)(F)F)cc1Cl	4.3*	11.7*	1.3	0.7	5.7*
COc1ccccc1CNc1cc(C)ccn1	0.0	-1.7	1.5	-1.1	-0.1
CCOC(=O)[C@@]12CCCC3=C1N(CCC3)C(=O)[C@H]2CC(=O)NCc1cccc2ccccc12	0.6	-0.1	/	-1.6	-1.4
O=c1[nH]c(SCc2ccc(Cl)cc2)nc2ccccc12	0.6	-0.2	0.8	-1.5	-1.0
Cc1c(CN2CCN(c3ncc(Cc4ccccc4)cn3)CC2)c(=O)n(-c2ccccc2)n1C	-1.7	-1.5	/	-0.9	-2.7
Cc1ccc2c(c1)N(CCCC(=O)N(C)Cc1ccccc1F)C(=O)CO2	-0.2	-0.4	/	-1.4	-0.2
Cc1cc(N2CCN(CC(C)(C)O)C[C@@H]2C)ccc1N1CCN(Cc2ccccc2)[C@H](C)C1	0.0	-1.6	/	-1.1	-2.2
Cc1nc(NC(=O)c2ccc(Cl)cc2)sc1Cc1ccc2c(c1)OCO2	0.3	3.8	0.2	-0.3	-2.2
C#CCN(C1CC1)S(=O)(=O)c1ccccc1Br	0.2	-0.1	/	-0.3	-2.9
O=C(CSc1nnc(-c2ccccn2)n1-c1ccccc1)c1ccc(F)cc1	-1.5	-0.7	/	-1.1	-0.6
CCOC(=O)CC(=O)CSc1nc2ccc(C)cc2cc1C#N	3.8*	10.6*	6.7*	0.9*	4.5
Cc1ccnc2nc(C(=O)OCC(=O)c3ccc(NC(=O)CC(C)C)cc3)nn12	0.9	-3.1	5.5*	-0.5	-0.7
COC(=O)c1c(NC(=O)CSc2nnc(Cn3nnc4ccccc43)n2C)sc(C)c1C	0.6	0.0	0.6	-0.9	-1.1
COC(=O)CC#C[C@@H](C)[C@H](NS(=O)(=O)c1ccc(C)cc1)C(C)(C)C	-0.3	-0.6	/	-1.0	-2.2
CCn1c(SCC(=O)Nc2ccc(C(C)=O)cc2)nc2nc3c(cc2c1=O)COC(C)(C)C3	-0.4	6.4	2.5	-0.8	1.2
CCCN(CC(=O)Nc1ccc(NC(C)=O)cc1)CC(=O)Nc1ccc(F)c(F)c1F	-0.7	-0.6	4.6*	-1.4	-2.8
Nc1c(C(=O)O)cnc2c(-c3ccc(Cl)cc3)cnn12	2.4	11.7*	0.4	1.0*	6.4*
CCn1cnc2sc(C(=O)Nc3ccc4c(c3)OCO4)c(C)c2c1=O	0.9	12.6*	-0.4	0.0	0.8
CCOP(=O)(OCC)C(NC(=O)Nc1ccc(C)cc1)C(N)=O (stereo not given)	-0.4	1.8	/	-1.4	-1.5
COC[C@@H]1CCCN1c1cccc2c1S(=O)(=O)N(C1CC1)CC[C@@H](C)O2	-0.6	1.4	/	-0.7	-1.6
COC[C@@H]1CCCN1c1cccc2c1S(=O)(=O)N1CC[C@@H](C1)O2	-0.8	3.7	/	0.3	0.3
